Screen size: about 30,000 compounds; about 110 (0.37%) were called active.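 The calls were made as follows: active = delta delta Cp rounded down to an integer at or above 3, about 3 SD of DMSO wells; inactive = the rest.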 The list comes from a sample in which actives are over-represented; it also holds similar structures and randomly drawn compounds.
experiment: inhibitors of YB-1 gene expression, primary screen, cell-based, fluorescence (AID 434959); settings: U2OS, qRT-PCR YB-1 vs CDIP delta delta Cp, 16 h; hits give high values; zero = DMSO, each unit about twofold;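 also: higher means less YB-1 transcript or more CDIP transcript relative to DMSO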

Delta Cp (YB-1 minus CDIP), inactive:
C[C@@H]1CCCCO[C@@H](CN(C)S(=O)(=O)c2cccs2)[C@@H](C)CN([C@H](C)CO)C(=O)c2cc(NC(=O)Nc3ccc(F)cc3)ccc2O1 -0.356
Cc1noc(C)c1S(=O)(=O)Nc1ccc2c(c1)CC(=O)N([C@@H](C)CO)C[C@H](C)[C@H](CN(C)S(=O)(=O)c1ccc(Cl)cc1)O2 0.105
C[C@H]1CN([C@@H](C)CO)C(=O)Cc2cc(NS(=O)(=O)c3cccs3)ccc2O[C@H]1CN(C)Cc1ccncc1 0.635
Cc1ccoc1CC[N+](C)(C)C -0.0929
C[C@@H]1CN([C@H](C)CO)C(=O)CCCn2cc(nn2)CO[C@@H]1CN(C)C(=O)Nc1ccc(-c2cccs2)cc1 -0.273
Nn1c(C(=O)N2CCCC2)nc2ccccc2c1=O 0.192
C[C@@H]1CN([C@@H](C)CO)C(=O)c2cc(NC(=O)c3ccncc3)ccc2O[C@H]1CN(C)S(=O)(=O)c1ccc(Cl)cc1 -0.0147
C[C@H](CO)N1C[C@H](C)[C@H](CN(C)S(=O)(=O)c2cccs2)Oc2ccc(NS(=O)(=O)c3ccccc3)cc2C1=O -0.379
C=C(CC/C=C(\C)C(=O)O)C1(O)CC=C(C)CC1 (stereo not drawn) -0.182
C[C@H](CO)N1C[C@H](C)[C@H](CN(C)S(=O)(=O)c2ccc(C#N)cc2)Oc2ncc(-c3cccc(F)c3)cc2C1=O 0.397
Cc1cc(C(=O)Nc2cccc3c2O[C@@H](CN(C)C(=O)Nc2ccc4c(c2)OCO4)[C@H](C)CN([C@@H](C)CO)C3=O)n(C)n1 -0.0832
Cc1noc(C)c1NC(=O)Nc1ccc2c(c1)CC(=O)N([C@H](C)CO)C[C@@H](C)[C@@H](CN(C)Cc1ccncc1)O2 -0.309
COc1ccc(CN(C)C[C@@H]2Oc3ccc(NS(=O)(=O)c4cn(C)cn4)cc3C(=O)N([C@@H](C)CO)C[C@@H]2C)cc1 -0.246
CC(C)NC(=O)N(C)C[C@H]1Oc2ccc(NC(=O)CCCCCC(=O)Nc3ccccc3N)cc2CC(=O)N([C@@H](C)CO)C[C@H]1C 0.0201
C[C@H]1CN([C@@H](C)CO)C(=O)c2cccc(NC(=O)c3cnccn3)c2O[C@H]1CN(C)S(=O)(=O)c1cn(C)cn1 -0.0985
C[C@H]1CN([C@@H](C)CO)C(=O)c2cccc(NS(=O)(=O)c3ccc(Cl)cc3)c2O[C@H]1CN(C)Cc1ccc2c(c1)OCO2 0.321

Source: PubChem BioAssay AID434959 (Broad Institute, 2010)
